The supplement of paper PMC13380429

Columns and labels:
[1] = tested on: Vero E6 infected with SARS-CoV-2; test: morphology score (similarity to uninfected cells); higher = more like uninfected cells; conditions: 24 h
[2] = tested on: Vero E6 infected with SARS-CoV-2; test: SARS-CoV-2 infection rate relative to infected DMSO; higher = more infection, active = 60 or less; conditions: 24 h

Q: `O=C1/C(=C/c2ccccc2)C[C@@]2(O)[C@H]3Cc4ccc(O)c5c4[C@@]2(CCN3CC2CC2)[C@H]1O5` (0.833333 µM) was tested. Which morphology score [1] did it give?
A: 0.732

Q: What about the SARS-CoV-2 infection rate [2] of the same molecule?
A: 23.5% (active)

Q: Which morphology score [1] does the source give for `COc1ccc(Cn2ccc3ccc(C(=O)NO)cc32)cc1` (0.833333 µM) here?
A: 0.108

Q: And the SARS-CoV-2 infection rate [2]?
A: 111% (inactive)

Q: How did the morphology score [1] turn out when `CCn1c(=O)[nH]c2cc(Cl)c(Cl)cc21` (10 µM) was run?
A: 0.171

Q: What about the SARS-CoV-2 infection rate [2] of the same molecule?
A: 83.5% (inactive)

Q: For `Cc1nc2c(c(=O)[nH]1)CSCC2` (10 µM), which morphology score [1] is on record?
A: 0.0297

Q: What about the SARS-CoV-2 infection rate [2] of the same molecule?
A: 114% (inactive)

Q: What does the source list for `O=C1OC2(c3ccc(O)cc3Oc3cc(O)ccc32)c2ccccc21` [fluorescein] (10 µM)?
A: morphology score [1]: 0.0519; SARS-CoV-2 infection rate [2]: 110% (inactive)

Q: With `O=c1[nH]c(CCl)nc2sc3c(c12)CCCC3` (10 µM) as the molecule, how does the morphology score [1] read?
A: 0.193

Q: And the SARS-CoV-2 infection rate [2]?
A: 104% (inactive)

Q: With `NCC(O)(CS(=O)(=O)O)c1ccc(Cl)cc1` (centres undefined) [2-hydroxysaclofen] (10 µM) as the molecule, how does the morphology score [1] read?
A: 0.266

Q: What about the SARS-CoV-2 infection rate [2] of the same molecule?
A: 84.5% (inactive)

Q: For `CCc1cccc(CC)c1NC(=O)N1Cc2[nH]nc(NC(=O)c3ccc(N4CCN(C)CC4)cc3)c2C1` (10 µM), which morphology score [1] is on record?
A: 0.108

Q: And the SARS-CoV-2 infection rate [2]?
A: 113% (inactive)

Q: With `Cc1cc(O)cc(C)c1Cl` [chloroxylenol] (10 µM) as the molecule, how does the morphology score [1] read?
A: 0.0293

Q: What about the SARS-CoV-2 infection rate [2] of the same molecule?
A: 99% (inactive)

Q: For `Nc1ccc2ncnc(NCCc3ccc(Oc4ccccc4)cc3)c2c1` (10 µM), which morphology score [1] is on record?
A: -0.17

Q: And the SARS-CoV-2 infection rate [2]?
A: 102% (inactive)

Q: How did the morphology score [1] turn out when `CN[C@@H](C)C(=O)N[C@H](C(=O)N1CCC[C@H]1C(=O)N[C@H]1c2ccccc2C[C@H]1OCC#CC#CCO[C@@H]1Cc2ccccc2[C@@H]1NC(=O)[C@@H]1CCCN1C(=O)[C@@H](NC(=O)[C@H](C)NC)C1CCCCC1)C1CCCCC1` (10 µM) was run?
A: -0.161

Q: And the SARS-CoV-2 infection rate [2]?
A: 112% (inactive)

Q: `CCCCOc1ccc(CC(=O)NO)cc1` [bufexamac] (10 µM) was tested. Which morphology score [1] did it give?
A: 0.234

Q: And the SARS-CoV-2 infection rate [2]?
A: 94% (inactive)

Q: What does the source list for `CN(C)c1ccc(/C=C2\C(=O)Nc3ccccc32)cc1` (10 µM)?
A: morphology score [1]: 0.175; SARS-CoV-2 infection rate [2]: 101% (inactive)

Q: What does the source list for `CCCC(=O)O[C@]1(C(=O)CCl)[C@@H](C)C[C@H]2[C@@H]3CCC4=CC(=O)C=C[C@]4(C)[C@@]3(F)C(=O)C[C@@]21C` [clobetasone-butyrate] (10 µM)?
A: morphology score [1]: 0.344; SARS-CoV-2 infection rate [2]: 96% (inactive)

Q: What does the source list for `CCCc1nc(C)c2c(=O)nc(-c3cc(S(=O)(=O)N4CCN(CC)CC4)ccc3OCC)[nH]n12` [vardenafil] (10 µM)?
A: morphology score [1]: 0.227; SARS-CoV-2 infection rate [2]: 97.5% (inactive)

Q: With `CC(=O)Nc1ccc(C(=O)Nc2ccccc2N)cc1` [tacedinaline] (0.833333 µM) as the molecule, how does the morphology score [1] read?
A: -0.0863

Q: And the SARS-CoV-2 infection rate [2]?
A: 110% (inactive)

Q: `CC(C)c1ccc2c(c1)CC[C@H]1[C@](C)(CN)CCC[C@]21C` [lylamine] (0.833333 µM) was tested. Which morphology score [1] did it give?
A: -0.00872

Q: And the SARS-CoV-2 infection rate [2]?
A: 106% (inactive)

Q: Which morphology score [1] does the source give for `Nc1ncnc2c1ncn2C1CCCO1` (centres undefined) (10 µM) here?
A: 0.029

Q: What about the SARS-CoV-2 infection rate [2] of the same molecule?
A: 103% (inactive)

Q: With `Cn1cc(C(=O)c2cccc3ccccc23)cc1C(=O)O` [napirimus] (10 µM) as the molecule, how does the morphology score [1] read?
A: 0.122

Q: And the SARS-CoV-2 infection rate [2]?
A: 107% (inactive)

Q: For `Cc1ncc([N+](=O)[O-])n1CC(O)CCl` (centres undefined) [ornidazole] (10 µM), which morphology score [1] is on record?
A: 0.0809

Q: What about the SARS-CoV-2 infection rate [2] of the same molecule?
A: 107% (inactive)

Q: How did the morphology score [1] turn out when `CCC(=O)O[C@@H]1CC(=O)O[C@H](C)C/C=C/C=C/[C@H](OC(C)=O)[C@H](C)C[C@H](CC=O)[C@H](O[C@@H]2O[C@H](C)[C@@H](O[C@H]3C[C@@](C)(OC(C)=O)[C@@H](OC(=O)CC)[C@H](C)O3)[C@H](N(C)C)[C@H]2O)[C@H]1OC` [miocamycin] (10 µM) was run?
A: -0.0251

Q: What about the SARS-CoV-2 infection rate [2] of the same molecule?
A: 110% (inactive)

Q: For `NC1(c2ccc(-c3nc4ccn5c(=O)[nH]nc5c4cc3-c3ccccc3)cc2)CCC1` (0.833333 µM), which morphology score [1] is on record?
A: 0.255

Q: And the SARS-CoV-2 infection rate [2]?
A: 106% (inactive)

Q: `C=CC1=C(C)c2cc3[nH]c(cc4nc(cc5[nH]c(cc1n2)c(C)c5CCC(=O)O)C(CCC(=O)O)=C4C)c(C)c3C=C` [protoporphyrin-IX] (10 µM) was tested. Which morphology score [1] did it give?
A: -0.0298

Q: And the SARS-CoV-2 infection rate [2]?
A: 115% (inactive)

Q: `CC(C)c1noc(N2CCC(COc3ccc(-c4ccc(S(C)(=O)=O)cc4)nc3)CC2)n1` (10 µM) was tested. Which morphology score [1] did it give?
A: -0.0966

Q: What about the SARS-CoV-2 infection rate [2] of the same molecule?
A: 116% (inactive)

Q: For `CCOc1ccccc1OCC1CNCCO1` (centres undefined) [viloxazine] (10 µM), which morphology score [1] is on record?
A: 0.0033

Q: What about the SARS-CoV-2 infection rate [2] of the same molecule?
A: 112% (inactive)

Q: For `CC1(C)O[C@H]2CC(=O)OC[C@]23[C@H]2CC[C@@]4(C)[C@H](c5ccoc5)OC(=O)[C@H]5O[C@]54[C@]2(C)C(=O)C[C@@H]13` [limonin] (10 µM), which morphology score [1] is on record?
A: 0.289

Q: And the SARS-CoV-2 infection rate [2]?
A: 103% (inactive)

Q: `O=C(N[C@H]1CCN(C(=O)c2cc(C(F)(F)F)cc(C(F)(F)F)c2)[C@H](Cc2ccc(Cl)cc2)C1)c1ccnc2ccccc12` (10 µM) was tested. Which morphology score [1] did it give?
A: 0.195

Q: What about the SARS-CoV-2 infection rate [2] of the same molecule?
A: 81.5% (inactive)
